Screening data (PubChem)
Shown are actives, neighbours in structure and some others; about 1.5% of the full set was active somewhere.
MEX-5 binding = MEX-5 zinc finger RNA-binding disruptors – biochemical, C. elegans, fluorescence polarization, MLPCN library, primary screen; Zinc finger protein mex-5 (Caenorhabditis elegans), Q9XUB2; MEX-5/FITC-TCR2 RNA binding; hits give low values; activity score (negative = inhibition of binding), % at 10 µM; 300,000 compounds, 0.38% hits;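 active = inhibition past about -25% in most replicates, and total fluorescence under double the plate's negative control median, limit read from the data; inconclusive = replicates evenly split on the limit, or fluorescence at least double controls; inactive = too little inhibition in most replicates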
GLD-1 RNA inh = GLD-1/TGE RNA complex disruptors, primary screen, biochemical, fluorescence polarization | Female germline-specific tumor suppressor gld-1 (Caenorhabditis elegans), Q17339 | purified GLD-1 + fluorescein TGE RNA | inhibition, % at 5.96 µM | 320,000 compounds, 0.44% hits | AID 2280, 2010;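 active = percent inhibition above a per-plate cutoff, the plate mean of test compounds plus 3 SD, cut at about 30% in these data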
Bcl-xL primary = inhibitors of human Bcl-xL, primary screen, biochemical, fluorescence polarization, HTS; 320,000 compounds, 0.7% hits; inhibition, % at 10.9 µM; Bcl-2-like protein 1 (Homo sapiens), Q07817; GST-Bcl-xL / FITC-Bim BH3 peptide fluorescence polarization;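 active = inhibition above the mean of all tested compounds plus 3 SD, cutoff set per campaign, cut at about 30% in these data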;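 note: inhibitors lower millipolarization by displacing the labeled peptide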
Target sequence (Q07817 whole entry, looked up): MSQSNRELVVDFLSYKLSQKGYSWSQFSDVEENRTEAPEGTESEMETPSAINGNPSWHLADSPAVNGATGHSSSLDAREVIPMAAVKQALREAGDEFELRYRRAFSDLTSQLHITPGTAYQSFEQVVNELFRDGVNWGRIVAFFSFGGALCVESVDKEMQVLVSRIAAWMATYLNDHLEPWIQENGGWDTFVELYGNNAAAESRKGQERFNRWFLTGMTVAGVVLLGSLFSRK
MCL1 BIM primary = inhibitors of MCL1 binding to BIM-BH3, primary screen, biochemical, fluorescence polarization; Induced myeloid leukemia cell differentiation protein Mcl-1 (Homo sapiens), Q07820; GST-MCL1 / FITC-Bim-BH3 fluorescence polarization; inhibition, % at 10.9 µM; 320,000 compounds, 0.68% hits;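 active = inhibition above the mean inhibition of all tested compounds plus 3 SD, set per campaign, cut at about 40% in these data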;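 note: higher means more loss of mP so more displacement of Bim peptide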
Target sequence (Q07820 whole entry, looked up): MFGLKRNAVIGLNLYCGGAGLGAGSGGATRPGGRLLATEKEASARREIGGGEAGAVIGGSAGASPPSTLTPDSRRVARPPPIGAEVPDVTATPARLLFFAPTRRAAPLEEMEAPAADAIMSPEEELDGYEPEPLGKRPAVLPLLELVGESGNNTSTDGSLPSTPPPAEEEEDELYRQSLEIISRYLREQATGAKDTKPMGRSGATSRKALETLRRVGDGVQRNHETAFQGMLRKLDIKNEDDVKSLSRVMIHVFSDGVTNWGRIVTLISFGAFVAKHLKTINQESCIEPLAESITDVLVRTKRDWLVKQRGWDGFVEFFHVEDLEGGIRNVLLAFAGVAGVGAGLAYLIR
eLon inh = inhibitors of E. coli Lon protease, primary screen, biochemical, fluorescence polarization | P0A9M0 | purified E. coli Lon protease | inhibition, % at 7.94 µM | 360,000 compounds, 0.42% hits | AID 602123, 2011; in the data active = inhibition above about 13%, passing the limit was not always enough
EBV gp42 block = Epstein-Barr virus gp42 inhibitors, primary screen, biochemical, uHTS, fluorescence polarization; Fluorescence polarization binding assay, mP read-out; inhibition, % (tested at 21.74 µM); 220,000 compounds, 0.42% hits; AID 1085, 2008; in the data active = inhibition above about 50%
BCLXL inh confirm = Bcl-xL inhibitors blocking Bim BH3 binding, confirmation, counter-screen for MCL1 inhibitor project, biochemical, fluorescence polarization | shares compounds with MCL1 BIM primary | inhibition, % at 10.9 µM | GST-Bcl-xL / FITC-Bim BH3 peptide FP binding | 1,700 compounds, 54% hits;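 active = inhibition above a cutoff equal to the mean inhibition of all tested compounds plus 3 SD, cut at about 30% in these data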
MCL1 BIM confirm = inhibitors of MCL1 binding to BIM-BH3, confirmation, biochemical, fluorescence polarization, triplicate; inhibition, % at 10.9 µM; AID 2168, 2009; 1,700 compounds, 61% hits; GST-MCL1 / FITC-Bim-BH3 fluorescence polarization; shares compounds with MCL1 BIM primary;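 active = inhibition above the average of all tested compounds plus 3 SD, cut at about 40% in these data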
GLD-1 TGE cf = GLD-1/TGE RNA binding inhibitors, retest, confirmation, biochemical, fluorescence polarization, triplicate; GLD-1/FL-TGE RNA fluorescence polarization; 550 compounds, 10% hits; shares compounds with GLD-1 RNA inh; inhibition, % at 5.96 µM;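 active = average inhibition across triplicates above the hit cutoff set in the primary screen, cut at about 32% in these data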
E coli Lon conf = E. coli Lon protease inhibitor retest, confirmation, biochemical, fluorescence polarization; shares compounds with eLon inh; purified E. coli Lon; inhibition, % at 7.94 µM; 1,400 compounds, 31% hits; AID 602230, 2012; in the data active = inhibition above about 16%
Of the large screens only hits and unclear results are named; the others gave an inactive call (follow-up assays come after a bar, where shown).

O=C(CCC(=O)c1cccs1)NCc1ccccc1Cl	none (no result: MEX-5 binding, Bcl-xL primary, MCL1 BIM primary, EBV gp42 block)
CCOc1ccc(S(=O)(=O)N2CCC(C(=O)NCC3CCCO3)CC2)cc1 (stereo not drawn)	none (no result: EBV gp42 block)
CC(C)(C)OC(=O)NC(Cc1ccccc1)C(=O)N1CCC(C(=O)NCC(=O)Nc2ccc(F)cc2)CC1 (stereo not drawn)	MEX-5 binding -57, GLD-1 RNA inh 57, Bcl-xL primary 105, MCL1 BIM primary 122, eLon inh 22 (no result: EBV gp42 block) | BCLXL inh confirm 111 | MCL1 BIM confirm 141 | E coli Lon conf 43
O=C(CNC(=O)c1cccnc1)N/N=C/c1ccc(O)cc1O	GLD-1 RNA inh 32.8 (no result: EBV gp42 block) | GLD-1 TGE cf inactive
COc1ccc2nc(-c3ccco3)c(-c3ccco3)nc2c1	Bcl-xL primary 49, MCL1 BIM primary 88, eLon inh 19 | BCLXL inh confirm 76 | MCL1 BIM confirm 126 | E coli Lon conf inactive
CC(=O)Nc1ccc(Nc2ccc3c4c(cc(=O)n3C)-c3ccccc3C(=O)c24)cc1	Bcl-xL primary 61, MCL1 BIM primary 57, eLon inh 33 | BCLXL inh confirm 61 | MCL1 BIM confirm 70 | E coli Lon conf 52
COc1ccc(Cc2nnc(SCC(=O)c3ccc4c(c3)NC(=O)CO4)o2)cc1	none (no result: EBV gp42 block)
Nc1n[nH]c2cc(=O)n(-c3ccc(Cl)cc3)nc12	GLD-1 RNA inh 35 | GLD-1 TGE cf inactive
Cn1cc(S(=O)(=O)N2CCN(c3ccccc3F)CC2)c(=O)n(C)c1=O	none
O=C1C=C(NNC(=O)c2cccnc2)CC(c2ccco2)C1 (stereo not drawn)	GLD-1 RNA inh 120, Bcl-xL primary 49, MCL1 BIM primary 54, eLon inh 46 | BCLXL inh confirm inactive | MCL1 BIM confirm inactive | E coli Lon conf inactive
Cc1ccsc1C1C=C(c2cccc(Br)c2)Nc2ncnn21 (stereo not drawn)	GLD-1 RNA inh 92, Bcl-xL primary 110, MCL1 BIM primary 118, eLon inh 60, EBV gp42 block 94 | BCLXL inh confirm 71 | MCL1 BIM confirm 83 | E coli Lon conf 66
COC(=O)C1=C(C)Nc2[nH]c(=S)[nH]c(=O)c2C1c1ccc(O)cc1 (stereo not drawn)	none
Cc1ccc(S(=O)(=O)N2CCN(C(=O)c3cccc(-n4cccc4)c3)CC2)cc1	none (no result: EBV gp42 block)
CN=Cc1nc(-c2ccccc2)oc1O	none
Cc1ccc(C(=O)NNC(=O)c2csc(N3CCOCC3)n2)s1	none (no result: EBV gp42 block)
O=C(O)C(Cc1c[nH]c2ccccc12)N1C(=O)C2C3c4ccccc4C(c4ccccc43)[C@@H]2C1=O (stereo partly drawn)	none
O=C1C(Br)=Cc2cccc3cccc1c23	GLD-1 RNA inh 83, Bcl-xL primary 116, MCL1 BIM primary 135, eLon inh 68, EBV gp42 block 116 | BCLXL inh confirm 97 | MCL1 BIM confirm 133 | E coli Lon conf 57
Nc1ncncc1-c1ccc2ccccc2c1	none
F[B-](F)(F)c1cc2ccccc2s1	eLon inh 31 (no result: MEX-5 binding, GLD-1 RNA inh, Bcl-xL primary, MCL1 BIM primary, EBV gp42 block) | E coli Lon conf 44
CSc1ccc(C2C(C(=O)c3ccco3)=C(O)C(=O)N2c2nnc(SC)s2)cc1 (stereo not drawn)	MEX-5 binding -59, GLD-1 RNA inh 93, Bcl-xL primary 111, MCL1 BIM primary 93, eLon inh 41 (no result: EBV gp42 block) | BCLXL inh confirm 143 | MCL1 BIM confirm 168 | E coli Lon conf 49
O=C(COC(=O)Cc1ccsc1)Nc1cccc(F)c1	none (no result: MEX-5 binding, EBV gp42 block)
CCCNC(=O)c1ccccc1NC(=O)c1cccc(-n2cnnn2)c1	none (no result: MEX-5 binding, EBV gp42 block)
CCOC(=O)C1CCCN(S(=O)(=O)c2ccc(S(=O)(=O)N3CCCC3)cc2)C1 (stereo not drawn)	GLD-1 RNA inh 38.4 (no result: EBV gp42 block) | GLD-1 TGE cf inactive
CCN1C(=O)/C(=C2\SC(=S)N(CC3CCCO3)C2=O)c2ccccc21 (stereo not drawn)	none (no result: MEX-5 binding, GLD-1 RNA inh, Bcl-xL primary, MCL1 BIM primary, eLon inh)
Cc1ccc(C2C3CN(C(C)C)CC=C3C(C#N)=C(N)C2(C#N)C#N)cc1 (stereo not drawn)	MEX-5 binding -28, GLD-1 RNA inh 109, Bcl-xL primary 109, MCL1 BIM primary 116, eLon inh 36, EBV gp42 block 89 | BCLXL inh confirm 59 | MCL1 BIM confirm 104 | E coli Lon conf 48
COc1ccc(NS(=O)(=O)c2ccc(F)c(Cl)c2)cn1	GLD-1 RNA inh 99, Bcl-xL primary 103, MCL1 BIM primary 124, eLon inh 58 (no result: EBV gp42 block) | BCLXL inh confirm 49 | MCL1 BIM confirm 57 | E coli Lon conf inactive
CCc1c(C)nc(SCc2ccccn2)[nH]c1=O	none
Cc1c2ccccc2nc2c(F)c(NC(C)C)c(F)c(F)c12	MEX-5 binding -33, GLD-1 RNA inh 119, Bcl-xL primary 122, MCL1 BIM primary 139, eLon inh 107, EBV gp42 block 168 | BCLXL inh confirm 131 | MCL1 BIM confirm 151 | E coli Lon conf 194
Cc1c2cc(O)c(=O)cc-2oc2cc(O)c(O)cc12	MEX-5 binding inconclusive, GLD-1 RNA inh 185, Bcl-xL primary 107, eLon inh 48, EBV gp42 block 129 (no result: MCL1 BIM primary) | BCLXL inh confirm 114 | E coli Lon conf 196
